# Compound activity (PubChem)
# CIT2-GFP yeast – modulators of CIT2-GFP expression in yeast, primary screen, S. cerevisiae, GFP fusion, multiplex flow cytometry, MLPCN library; S. cerevisiae CIT2-GFP strain, 3 h; 100 means same as DMSO wells; GFP response vs DMSO, % at 10 µM; actives 0.065% (n = 320,000);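 active means GFP response relative to DMSO above a set limit, near the screen mean plus 3 SD, cut at about 150% in these data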;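 further: ratio of well median GFP fluorescence to mean of DMSO wells on the plate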
# LAP4 TOR yeast – modulators of LAP4-GFP expression in yeast, primary screen, S. cerevisiae, multiplex flow cytometry, MLPCN library. AID 2023, 2009. actives 0.34% (n = 320,000). GFP response vs DMSO, % at 10 µM. 3 h; median GFP as percent of DMSO wells;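 active means GFP response vs DMSO above a set limit, about the screen mean plus 3 SD, cut at about 150% in these data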
# MEP2-GFP yeast – modulators of MEP2-GFP levels in yeast, primary screen, S. cerevisiae, multiplex flow cytometry, MLPCN library | actives 0.51% (n = 330,000) | GFP response vs DMSO, % at 10 µM | AID 2016, 2009 | S. cerevisiae MEP2-GFP strain, 3 h; 100% = DMSO control level;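 active means GFP response versus DMSO above a set limit, roughly screen mean plus 3 SD, cut at about 180% in these data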;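 further: median GFP fluorescence of the barcode-gated MEP2-GFP cells per well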
# AGP1-GFP MLPCN – modulators of AGP1-GFP expression in yeast TOR pathway, primary screen, cell-based, multiplex flow cytometry, S. cerevisiae, MLPCN library; GFP response vs DMSO, % at 10 µM; AID 2066, 2009; actives 0.02% (n = 320,000); 3 h; GFP as percent of DMSO wells;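 active means GFP response relative to DMSO above a set limit, near screen average plus 3 SD, cut at about 150% in these data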;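 further: median GFP channel fluorescence of the gated AGP1 strain per well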
# RPL19A TOR yeast – RPL19A-GFP expression modulators in yeast, primary screen, cell-based, S. cerevisiae, multiplex flow cytometry, MLPCN. S. cerevisiae RPL19A-GFP strain, 3 h; hits give low values. percent response vs DMSO, % at 10 µM. actives 0.3% (n = 330,000);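 active means percent response vs DMSO below 50%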;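 further: median channel GFP fluorescence of the barcoded RPL19A-GFP strain; ratio of sample median GFP to plate DMSO average so 100% = DMSO; lower means less RPL19A-GFP as with rapamycin TOR inhibition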
# VLA-4 inh – inhibition in human VLA-4 binding assay, primary screen, VLA-4 allosteric modulator project, MLPCN library, flow cytometry, VLA-4 expressing cells. inhibition, % (about 7 µM as worked out from the volumes in the protocol). actives 0.2% (n = 330,000). ligand binding flow cytometry. Integrin alpha-4 (Homo sapiens), P13612; in the data active means inhibition above about 50%
# Target sequence (P13612 whole entry, looked up): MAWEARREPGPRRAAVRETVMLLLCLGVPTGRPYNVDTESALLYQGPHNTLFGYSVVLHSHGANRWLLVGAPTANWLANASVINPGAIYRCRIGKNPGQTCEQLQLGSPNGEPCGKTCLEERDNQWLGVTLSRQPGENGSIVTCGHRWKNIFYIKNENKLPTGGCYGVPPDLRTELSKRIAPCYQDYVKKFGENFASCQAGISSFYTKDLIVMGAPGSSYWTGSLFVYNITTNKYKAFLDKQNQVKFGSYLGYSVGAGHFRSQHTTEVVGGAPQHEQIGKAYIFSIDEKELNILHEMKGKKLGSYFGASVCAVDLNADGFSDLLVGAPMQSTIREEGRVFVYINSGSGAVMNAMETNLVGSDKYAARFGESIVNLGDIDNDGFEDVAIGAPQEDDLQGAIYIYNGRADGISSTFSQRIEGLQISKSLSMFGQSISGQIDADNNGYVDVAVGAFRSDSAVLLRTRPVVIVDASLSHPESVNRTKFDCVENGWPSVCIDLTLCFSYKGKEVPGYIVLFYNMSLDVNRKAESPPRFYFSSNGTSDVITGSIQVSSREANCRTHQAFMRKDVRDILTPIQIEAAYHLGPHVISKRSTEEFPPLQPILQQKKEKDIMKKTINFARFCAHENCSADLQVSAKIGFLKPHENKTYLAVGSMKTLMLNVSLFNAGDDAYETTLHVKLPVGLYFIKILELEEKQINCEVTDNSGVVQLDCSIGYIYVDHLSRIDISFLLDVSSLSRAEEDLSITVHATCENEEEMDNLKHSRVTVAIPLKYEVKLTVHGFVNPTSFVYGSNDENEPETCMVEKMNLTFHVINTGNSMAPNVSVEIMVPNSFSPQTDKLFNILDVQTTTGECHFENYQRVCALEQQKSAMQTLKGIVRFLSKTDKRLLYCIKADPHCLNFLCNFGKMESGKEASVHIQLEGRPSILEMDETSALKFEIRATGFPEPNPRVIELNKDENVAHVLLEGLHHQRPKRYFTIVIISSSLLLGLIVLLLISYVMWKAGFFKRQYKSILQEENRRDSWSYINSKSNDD
# VLA-4 mod pick – retest of VLA-4 allosteric modulators, confirmation, cell-based, cherry-picked plates, U937, HUTS-21 LIBS antibody | shares compounds with VLA-4 inh | U937 cells, HUTS-21 LIBS mAb binding, flow cytometry; LDV ligand present at threefold Kd | inhibition, % at 6.7 µM | actives 2% (n = 1,300) | AID 2813, 2010; in the data active means inhibition above about 40%;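 further: 0% = ligand without compound and 100% = no ligand background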
# Numbers without * were called inactive; ? = inconclusive; · = no result shown; ! = a repeat was not active. The list is not random: actives were taken first. Their share in the collection is about 1.1%.
SMILES,CIT2-GFP yeast,LAP4 TOR yeast,MEP2-GFP yeast,AGP1-GFP MLPCN,RPL19A TOR yeast,VLA-4 inh,VLA-4 mod pick
C/C(=N/NS(=O)(=O)c1ccc(Br)cc1)c1ccc(NC(=O)c2ccc(C)o2)cc1,100.6,96.6,101.8,100.9,95.9,4.5,·
CCOc1ccccc1/C=C(/C#N)C(N)=O,102.9,97.7,107.3,107.3,106.9,0.9,2.0
Cc1ccc(N(C(=O)CNC(=O)c2ccco2)C(C(=O)NC2CCCCC2)c2cccnc2)cc1C (centres undefined),95.3,93.4,87.1,99.7,98.7,4.0,·
CCOc1ccc(CN2CCN(Cc3cn(CC)nc3C)CC2CCO)cc1 (centres undefined),103.5,101.0,100.9,102.6,100.7,41.6,2.1
Cc1ccc(S(=O)(=O)N2CCOCC2)cc1NC(=O)COC(=O)c1ccccc1OCc1c(C)noc1C,91.6,96.7,90.4,94.7,95.8,40.2,-14.3
COC(=O)/C=C1\SC(=NC(=O)c2ccc(C)cc2)NC1=O,95.9,100.7,97.1,96.7,99.3,50.6*,2.4
O=C(COC(=O)c1c(Cl)cccc1Cl)NC1CCCCCCC1,102.0,107.8,105.7,106.1,102.1,6.5,1.3
CSc1ccccc1C(=O)C1CCCN(S(=O)(=O)N(C)C)C1 (centres undefined),91.7,94.4,85.8,91.8,90.3,51.5*,-10.4
CCN(CC)c1ccc(C2CC(=O)Nc3cc(OC)c(OC)cc32)cc1 (centres undefined),89.2,95.6,93.4,97.1,97.5,2.9,3.5
CCCc1ccc(-c2cc(C(=O)N3CCN(c4ccccn4)CC3)c3ccccc3n2)cc1,87.4,85.8,100.4,69.1,98.3,9.6,·
CC[C@]12c3[nH]c4ccccc4c3CCN1C(=O)C(CC(=O)NCc1ccco1)C[C@@H]2C(=O)N1CCN(C(=O)C2CC2)CC1 (some centres undefined),?,?,?,73.9,?,57.8*,-3.5
CC1(C)C(=O)Nc2ccccc2N1C(=O)COC(=O)/C=C/c1ccc(OC(F)F)cc1,104.5,106.0,101.3,108.1,98.7,1.5,·
Cc1nc(NC(=O)c2ccc(-c3cc4ccccc4oc3=O)cc2)ccc1Br,102.7,100.1,107.2,98.0,100.2,43.3,6.2
CCC(CC)NC(=O)Nc1cccc(C)c1C,103.5,93.0,103.3,101.5,103.2,44.9,7.8
CC(OC(=O)COc1ccccc1Cc1ccccc1)C(=O)N(C)c1ccccc1 (centres undefined),99.4,109.9,101.2,105.0,98.2,12.1,·
CCOC(=O)N1CCN(C(=O)c2cccc(NC3=NC4CS(=O)(=O)CC4S3)c2)CC1 (centres undefined),96.3,108.2,117.4,·,95.0,10.3,7.4
Nn1nnc2ccccc21,85.7,122.3,97.9,87.8,98.2,56.1*,-3.0
COc1ccc2[nH]c3c(Cl)ncnc3c2c1,105.3,98.8,122.1,105.1,98.1,48.0,-6.1
O=[N+]([O-])c1ccc(NC(=S)NCc2ccc(F)cc2)cc1,105.4,90.3,105.7,103.7,105.8,6.8,·
O=C(Nc1ccc(Cl)c(S(=O)(=O)N2CCCCC2)c1)c1cccnc1,98.2,95.0,103.4,105.3,97.4,-11.3,·
Cc1ccc(C(=O)NCCCNC(=O)c2ccccc2C)cn1,107.8,96.2,102.9,109.6,107.8,-4.3,·
COc1ccc(OCCOC(=O)c2ccc(F)c(S(=O)(=O)N3CCOCC3)c2)cc1,87.1,102.8,99.5,94.2,94.3,0.8,·
Nc1cc(C(=O)OCC(=O)NCCC2=CCCCC2)ccc1Cl,80.2,94.3,93.9,75.3,92.9,-18.9,4.7
CN1C(=O)C(C)(C)c2cc(S(=O)(=O)NCCc3ccc(Cl)cc3)ccc21,103.8,108.4,109.9,111.3,106.5,-7.2,-4.9
Cc1cc(=S)c2cccc(C)c2[nH]1,102.1,112.5,96.1,104.1,94.6,8.6,·
SMILES,CIT2-GFP yeast,LAP4 TOR yeast,MEP2-GFP yeast,AGP1-GFP MLPCN,RPL19A TOR yeast,VLA-4 inh,VLA-4 mod pick
C=CCn1c(C)cc(C2=NNC(=NC(C)(C)C)SC2)c1C,94.1,85.5,100.9,91.9,96.8,46.5,-8.5
COc1ccc(-c2nnc3ccc(SCC(=O)NCc4ccco4)nn23)cc1OC,87.3,95.3,93.9,96.6,95.8,9.8,0.7
O=C(Nc1ccccc1)OCc1cncs1,97.8,97.1,105.4,99.2,105.4,7.3,5.7
CNS(=O)(=O)c1cccc(C(=O)OCC(=O)NC2CCCC(C)C2C)c1 (centres undefined),95.0,90.8,89.5,93.4,92.9,-12.1,-1.1
Cc1ccc(S(=O)(=O)N2[C@@H](c3ccccc3)C(C(=O)O)=CC[C@H]2c2ccc3c(c2)OCO3)cc1,113.1,134.9,88.0,85.4,96.0,-3.4,·
CCCNC(=O)c1cc(-c2ccc3c(c2)OCO3)on1,90.9,99.1,94.3,93.5,99.6,40.3,·
CN(Cc1ccccc1)C(=O)c1[nH]cnc1C(=O)NCC(=O)OCc1ccccc1,65.7,123.4,90.5,76.7,93.1,15.3,·
Cc1ccc(O)c([C@H](CCN(C(C)C)C(C)C)c2ccccc2)c1,80.1,104.5,97.3,88.3,103.7,53.3*!,-9.5
Cc1ccccc1NC(=O)CSc1cn[nH]n1,94.2,91.1,99.4,94.8,100.7,-1.3,·
COc1ccc(NC(=O)CSc2nc(SC)ns2)cc1,98.5,107.1,105.8,102.5,104.0,11.2,·
Cc1ccc(C(=O)Nc2cccc(NC(=O)c3ccc(C)o3)n2)o1,103.8,89.0,115.6,90.5,106.8,0.8,·
COc1cc(NS(=O)(=O)c2ccc(NC(C)=O)cc2)ncn1,109.0,100.9,96.0,99.9,104.6,7.8,·
COc1cc(CCCN2C(=O)C(=O)NC[C@@H]2CCCCN)cc(OC)c1OC,96.6,97.8,97.6,103.0,99.5,3.0,15.7
CC(OC(=O)c1cccc(-n2cnnn2)c1)C(=O)Nc1ccc(F)cc1Cl (centres undefined),100.3,100.7,103.7,104.6,95.5,-8.3,·
CCn1c(=O)c(C(=O)Nc2ccccc2)c(O)c2ccccc21,88.8,94.5,97.8,95.8,93.5,4.8,·
